Hits are enriched below; roughly 5.1% of the tested compounds scored in any of these assays.
Tau fil binding = binders of human tau filaments; recombinant tau filaments, thioflavin S fluorescence, 15 h; filaments grown with octadecylsulfate alongside compound; P10636; hit rate 2% among 71,000; Potency, µM (doses to about 57.1 µM), for the others: at the highest dose activity change, negative = inhibition;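 further: on the % scale 0 is the no-effect control and ±100 the full control effect; actives lower thioflavin S fluorescence by blocking filaments or displacing dye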
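Tau 2 uM in ThS buffer dispensed; compound added; 60 uM ODS added (finals 1 uM tau, 30 uM ODS); 15 h 37 C; fluor ex450/em510.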
DNA Pol III inh = DNA polymerase III holoenzyme inhibition | Potency, µM (top dose mostly 57.1 µM), without a hit: at the highest dose activity change, negative = inhibition | AID 603 | reconstituted DNA polymerase III holoenzyme replication, biochemical | hit rate 0.25% among 71,000; further: on the % scale 0 is the no-effect control and ±100 the full control effect
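Reconstituted *E. coli* holoenzyme (0.35 nM Pol III, 1 nM beta, 154 nM SSB, 2 nM primase) was preincubated with compound for 15 min at RT. Synthesis on 1.4 nM ssM13Gori ran 35 min, then was stopped with PicoGreen/EDTA and read as dsDNA fluorescence.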
TSHR ag = activates the human thyroid stimulating hormone receptor. HEK293-CNG-TSHR cells (CNG channel as cAMP sensor), membrane potential dye, cAMP. P16473. Potency, µM (series often up to 57.1 µM), without a hit: top-dose activation, usual class: activators. hit rate 0.48% among 73,000; active means well fitted activation curve with a large enough effect in the main read-out, with a control signal flat, not every such curve was filed as active; inconclusive means small, poorly fitted or top-dose-only effect, or a change in a side signal; inactive means no such curve, though single readings can be large or run the other way; % of control where 0% means no effect;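 further: the control signal comes from parental cells without the receptor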
Target sequence (P16473 whole entry, looked up): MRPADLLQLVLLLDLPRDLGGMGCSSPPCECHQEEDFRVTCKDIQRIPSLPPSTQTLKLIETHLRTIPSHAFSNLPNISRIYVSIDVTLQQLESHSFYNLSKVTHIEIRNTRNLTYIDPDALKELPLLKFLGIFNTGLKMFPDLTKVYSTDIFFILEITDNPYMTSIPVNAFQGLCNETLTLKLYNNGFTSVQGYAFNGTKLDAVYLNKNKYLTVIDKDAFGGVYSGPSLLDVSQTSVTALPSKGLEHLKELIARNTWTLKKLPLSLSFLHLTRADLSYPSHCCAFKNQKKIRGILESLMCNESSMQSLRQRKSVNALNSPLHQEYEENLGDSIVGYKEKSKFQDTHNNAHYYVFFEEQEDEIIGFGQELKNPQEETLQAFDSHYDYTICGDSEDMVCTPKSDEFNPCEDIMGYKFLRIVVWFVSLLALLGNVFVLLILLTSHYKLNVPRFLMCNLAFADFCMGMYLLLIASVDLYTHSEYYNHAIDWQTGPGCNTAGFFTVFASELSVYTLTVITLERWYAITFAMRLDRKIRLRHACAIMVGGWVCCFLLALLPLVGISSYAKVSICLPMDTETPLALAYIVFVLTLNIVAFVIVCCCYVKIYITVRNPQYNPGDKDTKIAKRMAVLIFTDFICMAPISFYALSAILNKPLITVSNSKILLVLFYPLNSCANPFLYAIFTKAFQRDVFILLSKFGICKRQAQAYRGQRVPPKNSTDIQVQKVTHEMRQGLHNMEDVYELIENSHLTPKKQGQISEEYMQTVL
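HEK 293 cells stably expressing TSHR and a cAMP-gated CNG channel; parental CNG-only cells as counterscreen. Cells preloaded 60 min with membrane potential dye plus 100 uM RO 20-1724, then compound 30 min; fluorescence read at 590 nm.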
Hsp90 Hop PPI = changes Hsp90-Hop TPR2A binding signal, up or down; Potency, µM (doses to about 57 µM), inactives show at the highest dose activity change, negative = inhibition; AlphaScreen TPR2A-His6 binding biotin-Hsp90 C-terminal peptide; AID 595; hit rate 0.44% among 71,000; active means well fitted curve in either direction with a large enough effect; inconclusive means small, poorly fitted or top-dose-only effect, or another doubt; further: on the % scale 0 is the no-effect control and ±100 the full control effect
HEK293 cAMP ctrl = raises cAMP in parental HEK293 cells, TSHR agonist counter-screen. parental HEK293 CNG cAMP sensor, membrane potential fluorescence. Potency, µM (highest dose often 57.1 µM), without a hit: at the highest dose activation, usual class: activators. hit rate 2.5% among 73,000; further: % of control where 0% means no effect; nearly all actives have a fitted effect of over 55% in size
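Parental HEK 293 cells stably expressing a cAMP-gated CNG channel were loaded with membrane potential dye containing 100 uM RO 20-1724 for 60 min. Compound added for 30 min; depolarization read as fluorescence intensity at 590 nm.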
* marks the source's active call; other numbers are inactive results; ? = inconclusive; nt = no result shown; [ ] = remark or other dose. Unless noted, the call rests on the fitted dose curve; in most records, active means well fitted curve in the direction sought with a large enough effect; inconclusive means small, poorly fitted or top-dose-only effect, or another doubt; inactive means no such curve, though single readings can be large; an effect the other way counts as inactive or inconclusive. Potency means the concentration at half of the fitted maximal effect.

SMILES	Tau fil binding	DNA Pol III inh	TSHR ag	Hsp90 Hop PPI	HEK293 cAMP ctrl
Cc1cccc2nc(C(F)(F)F)nc(=O)n12	4%	0%	-1%	?	-4%
CCC(C)Sc1nc2c(c(=O)[nH]c(=O)n2C)n1CCc1ccccc1 (stereo not drawn)	16%	-3%	?	0%	32µM*
Cc1cccc(CNc2ccnc(-c3ccccc3C(F)(F)F)n2)c1	-7%	-2%	?	7%	?
Cn1c(-c2ccccc2)cc2c3no[n+]([O-])c3ccc21	10µM*	-1%	0%	-13%	5%
O=C(Nc1ccc(Nc2ccccc2)cc1)c1ccco1	20µM*	-2%	-21%	-21%	-14%
O=C(NCCCCN1CCCC1)c1ccc(-n2c(=O)c(=O)[nH]c3ccccc32)cc1	nt	nt	-1%	nt	-19%
CN(C)c1cc(-c2cccc(NS(C)(=O)=O)c2)ncn1	4%	-7%	?	6%	?
C[C@](O)(C(=O)Nc1ccc(S(=O)(=O)c2ccccc2)cc1)C(F)(F)F	?	2%	?	-4%	-32%
CCN(CC)C(=O)c1sc2nc(-c3ccncc3)[nH]c(=O)c2c1C	-15%	-3%	1%	0%	2%
CC(C)(C)c1cc(C(F)(F)F)nc(SCCCNC(=O)c2ccco2)n1	-12%	-3%	25µM*	3%	26%
C[C@H](CN(C)C)C(=O)c1ccccc1C(=O)O	-4%[11.4 µM]	7%[11.4 µM]	-1%[11.4 µM]	-1%[11 µM]	1%[11.4 µM]
Cc1nn(-c2ccccc2)c2sc(C(=O)N3CCc4ccccc4C3)cc12	49%	0%	?	11%	20µM*
O=C(CCc1ccccc1)Nc1cc(Cl)ccc1O	-6%	1%	-6%	8%	-5%
Brc1ccccc1-c1nnc(CSc2nnnn2-c2ccccc2)o1	0%	-7%	-2%[11.4 µM]	8%	21%
COc1ccc(C2C(C(C)=O)=C(C)N=c3s/c(=C\c4ccco4)c(=O)n32)c(OC)c1 (stereo not drawn)	-119%	4%	0%	?	-8%
CN1CCN(C(=O)CSc2nc(-c3cccs3)cc(-c3cccs3)c2C#N)CC1	7.9µM*	-14%	9%	-15%	11%
CN1CCc2cc(NC(=O)Nc3cccnc3)ccc21	-14%	-2%	?	-18%	?
O=C(NCc1ccco1)c1cc(-c2cccnc2)nc2ccccc12	4%	-3%	20%	-10%	9%
C=CCOC(=O)C1=C(C)NC(SC)=C(C#N)C1c1ccc(OCC)cc1 (stereo not drawn)	15%	-1%	0.5µM*	30%	15%
Cc1cccc(NC(=O)c2cc3ccccc3o2)c1	8%	-7%	?	22%	25µM*
Cc1ccccc1NS(=O)(=O)c1cccc(-c2nnc(-c3ccccc3)o2)c1	53%	-3%	?	5%	6.3µM*
Cc1cc(O)ccc1Nc1nc2ccccc2nc1Nc1ccc(O)cc1C	7.9µM*	0%	17%	-17%	-14%
C[C@@]1(C(NC(=O)Cc2ccccc2)c2ccc(-c3ccccc3)cc2)C[C@H]1C1CCCCC1 (stereo partly drawn)	2%	0%	7%	-4%	3%
CN1CCN(C(c2cccnc2)c2ccc3cccnc3c2O)CC1 (stereo not drawn)	-1%	-10%	7%	3.2µM*	-2%
CCC(CC)NCc1ccc(OC)cc1OC	-15%	1%	22%	0%	28%
SMILES	Tau fil binding	DNA Pol III inh	TSHR ag	Hsp90 Hop PPI	HEK293 cAMP ctrl
O=C1C2C3C=CC(C3)C2C(=O)N1c1ncn[nH]1 (stereo not drawn)	-11%	13µM*	-1%	-5%	1%
COc1cc(C2c3c(oc4ccc(C)cc4c3=O)C(=O)N2c2cc(C)ccn2)cc(OC)c1OC (stereo not drawn)	-11%	-1%	8%	2%	2%
CCOC(=O)C1=C(N)OC2=C(C(=O)CC(C)(C)C2)C1c1ccco1 (stereo not drawn)	14%	-9%	?	-2%	25µM*
N=c1ccn2c(n1)O[C@@H]1[C@@H](O)[C@H](CO)O[C@H]12	8%	9%	5%	-4%	5%
c1cc2c(cc1C(N1CCNCC1)N1CCNCC1)OCO2	-4%[11.4 µM]	-2%[11.4 µM]	2%[11.4 µM]	0%[11 µM]	-3%[11.4 µM]
CC(C)(C)n1nnnc1C(c1cccs1)N1CCCC2(CCCCC2)C1 (stereo not drawn)	-3%	-1%	?	10%	?

Screening results: PubChem BioAssay, National Center for Advancing Translational Sciences (NCATS)
